{"source": "PubChem BioAssay (EPA / NIEHS)", "key": {"[1]": {"biological_target": "guinea pig Bradykinin Receptor B2 (BK2), BDKRB2 (gene 100135486) (UniProt O70526)", "sequence (O70526 whole entry, looked up)": "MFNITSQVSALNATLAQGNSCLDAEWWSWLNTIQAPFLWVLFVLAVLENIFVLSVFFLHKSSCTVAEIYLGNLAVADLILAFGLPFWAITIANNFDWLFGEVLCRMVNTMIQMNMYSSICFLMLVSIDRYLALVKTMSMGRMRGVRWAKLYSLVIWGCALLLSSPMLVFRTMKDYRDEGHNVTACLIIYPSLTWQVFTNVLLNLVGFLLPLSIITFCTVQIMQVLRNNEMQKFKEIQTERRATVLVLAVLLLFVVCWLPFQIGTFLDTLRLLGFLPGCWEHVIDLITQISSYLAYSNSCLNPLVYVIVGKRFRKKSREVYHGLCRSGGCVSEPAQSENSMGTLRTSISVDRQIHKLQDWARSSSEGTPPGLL", "experiment": "NVS_GPCR_gBK2: NovaScreen (NVS) G Protein-Coupled Receptor Assay for guinea pig Bradykinin Receptor B2 (BK2) (AID 2283292)", "how_it_was_run": "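Radioligand displacement on guinea pig ileum membranes for 1 h, read by filter-based scintillation counting; loss of signal relative to DMSO. Compounds were screened in duplicate at 25 uM, and those passing the threshold were retested in concentration-response up to 50 uM.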"}, "[2]": {"tested_on": "rabbit Platelet Activating Factor Receptor (PAF), gene 100354046", "experiment": "NVS_GPCR_rabPAF: NovaScreen (NVS) G Protein-Coupled Receptor Assay for rabbit Platelet Activating Factor Receptor (PAF) (AID 2283287)", "how_it_was_run": "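Rabbit platelet membrane preparation; radioligand displacement read by filter-based scintillation counting 1 h after dosing, loss of signal versus DMSO. Primary screen in duplicate at 25 uM, actives followed up in concentration series.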"}, "[3]": {"biological_target": "human Opioid Receptor Mu (Opiate Mu), OPRM1 (gene 4988) (UniProt P35372)", "sequence (P35372 whole entry, looked up)": "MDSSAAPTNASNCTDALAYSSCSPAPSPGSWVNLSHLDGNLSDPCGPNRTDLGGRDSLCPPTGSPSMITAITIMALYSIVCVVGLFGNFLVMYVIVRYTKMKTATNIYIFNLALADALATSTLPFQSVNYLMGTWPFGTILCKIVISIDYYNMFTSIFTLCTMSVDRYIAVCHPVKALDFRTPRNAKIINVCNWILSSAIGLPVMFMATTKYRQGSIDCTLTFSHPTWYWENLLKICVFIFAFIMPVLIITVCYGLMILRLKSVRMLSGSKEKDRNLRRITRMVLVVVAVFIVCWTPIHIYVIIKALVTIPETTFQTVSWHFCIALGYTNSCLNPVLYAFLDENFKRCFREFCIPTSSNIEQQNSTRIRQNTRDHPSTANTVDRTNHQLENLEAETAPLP", "experiment": "NVS_GPCR_hOpiate_mu: NovaScreen (NVS) G Protein-Coupled Receptor Assay for human Opioid Receptor Mu (Opiate Mu) (AID 2283290);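 note: hits lower bound tracer signal versus DMSO meaning displacement of the ligand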", "how_it_was_run": "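Primary screen in duplicate at 25 uM, with actives followed in concentration series. CHO-derived receptor membranes, cell-free; bound radioligand read by scintillation counting after filtration at 2.5 h, decrease scored against DMSO.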"}, "[4]": {"biological_target": "rat Serotonin, 5-Hydroxytryptamine Receptor (5HT), Non-Selective Binding, Htr1a (gene 24473) (UniProt P19327)", "sequence (P19327 whole entry, looked up)": "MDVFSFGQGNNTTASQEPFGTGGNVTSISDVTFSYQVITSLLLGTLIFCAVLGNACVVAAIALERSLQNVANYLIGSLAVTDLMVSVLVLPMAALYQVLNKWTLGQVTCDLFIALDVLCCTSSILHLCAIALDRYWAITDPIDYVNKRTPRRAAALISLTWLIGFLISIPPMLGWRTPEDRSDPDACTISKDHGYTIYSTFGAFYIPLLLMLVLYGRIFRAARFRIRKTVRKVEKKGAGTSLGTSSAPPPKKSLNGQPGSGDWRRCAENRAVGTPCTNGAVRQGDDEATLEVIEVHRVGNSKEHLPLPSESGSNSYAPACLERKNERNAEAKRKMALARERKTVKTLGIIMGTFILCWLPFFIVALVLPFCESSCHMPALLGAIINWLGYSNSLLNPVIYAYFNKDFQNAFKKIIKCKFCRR", "experiment": "NVS_GPCR_r5HT_NonSelective: NovaScreen (NVS) G Protein-Coupled Receptor Assay for rat Serotonin, 5-Hydroxytryptamine Receptor (5HT), Non-Selective Binding (AID 2283295)", "how_it_was_run": "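Radioligand displacement on rat cortical membranes, 1 h incubation, filter-based scintillation counting. Primary duplicates at 25 uM, actives retested in concentration series; loss of signal fitted against DMSO as baseline.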"}, "[5]": {"tested_on": "5-hydroxytryptamine receptor 2C (pig)", "experiment": "NVS_GPCR_p5HT2C: NovaScreen (NVS) G Protein-Coupled Receptor Assay for pig Serotonin, 5-Hydroxytryptamine Receptor 2C (5HT2C) (AID 2283288)", "how_it_was_run": "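Pig choroid plexus membranes; radioligand competitive binding, filter-based scintillation counting, read 1 h after dosing. Primary screen in duplicate at 25 uM; actives then run as concentration series; loss of signal versus DMSO baseline.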"}, "[6]": {"biological_target": "guinea pig Serotonin, 5-Hydroxytryptamine Receptor 4 (5HT4), HTR4 (gene 100135548) (UniProt O70528)", "sequence (O70528 whole entry, looked up)": "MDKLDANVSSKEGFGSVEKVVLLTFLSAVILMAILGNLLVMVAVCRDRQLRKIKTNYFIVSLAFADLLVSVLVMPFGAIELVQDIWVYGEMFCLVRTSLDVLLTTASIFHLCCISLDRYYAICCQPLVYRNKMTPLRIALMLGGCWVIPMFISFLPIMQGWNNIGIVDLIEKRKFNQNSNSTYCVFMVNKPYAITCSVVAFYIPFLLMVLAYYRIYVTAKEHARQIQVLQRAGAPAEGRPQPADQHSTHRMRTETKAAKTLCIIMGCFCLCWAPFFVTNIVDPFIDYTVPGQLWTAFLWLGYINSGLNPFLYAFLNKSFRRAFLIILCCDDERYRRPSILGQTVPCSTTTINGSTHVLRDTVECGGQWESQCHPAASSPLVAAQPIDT", "experiment": "NVS_GPCR_g5HT4: NovaScreen (NVS) G Protein-Coupled Receptor Assay for guinea pig Serotonin, 5-Hydroxytryptamine Receptor 4 (5HT4) (AID 2283294)", "how_it_was_run": "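Guinea pig striatal membranes; radioligand competitive displacement, filtration and scintillation counting after 1 h. Primary screen in duplicate at 25 uM; actives then tested in concentration series; loss of binding signal fitted relative to DMSO.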"}, "[7]": {"biological_target": "rat Adrenergic Receptor, Beta (Adrb), Non-selective Binding, Adrb1 (gene 24925) (UniProt P18090)", "sequence (P18090 whole entry, looked up)": "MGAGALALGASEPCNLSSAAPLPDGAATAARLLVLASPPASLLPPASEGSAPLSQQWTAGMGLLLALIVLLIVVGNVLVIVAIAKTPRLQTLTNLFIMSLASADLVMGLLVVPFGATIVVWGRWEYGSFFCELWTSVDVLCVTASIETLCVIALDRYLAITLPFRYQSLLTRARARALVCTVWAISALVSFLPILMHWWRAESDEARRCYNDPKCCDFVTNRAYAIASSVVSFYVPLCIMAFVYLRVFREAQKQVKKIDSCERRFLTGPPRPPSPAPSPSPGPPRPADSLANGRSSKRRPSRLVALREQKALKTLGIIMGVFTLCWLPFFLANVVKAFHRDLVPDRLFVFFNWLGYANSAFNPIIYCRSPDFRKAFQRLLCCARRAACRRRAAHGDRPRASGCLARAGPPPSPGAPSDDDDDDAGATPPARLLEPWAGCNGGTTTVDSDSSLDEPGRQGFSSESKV", "experiment": "NVS_GPCR_rAdrb_NonSelective: NovaScreen (NVS) G Protein-Coupled Receptor Assay for rat Adrenergic Receptor, Beta (Adrb), Non-selective Binding (AID 2283298)", "how_it_was_run": "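Non-selective beta-adrenergic radioligand binding in rat cortical membranes, 1 h incubation, filter-based scintillation read-out. Primary screen 25 uM in duplicate; hits retested in concentration-response up to 50 uM, DMSO baseline.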"}, "[8]": {"biological_target": "human Opioid Receptor Delta 1 (Opiate D1), OPRD1 (gene 4985) (UniProt P41143)", "sequence (P41143 whole entry, looked up)": "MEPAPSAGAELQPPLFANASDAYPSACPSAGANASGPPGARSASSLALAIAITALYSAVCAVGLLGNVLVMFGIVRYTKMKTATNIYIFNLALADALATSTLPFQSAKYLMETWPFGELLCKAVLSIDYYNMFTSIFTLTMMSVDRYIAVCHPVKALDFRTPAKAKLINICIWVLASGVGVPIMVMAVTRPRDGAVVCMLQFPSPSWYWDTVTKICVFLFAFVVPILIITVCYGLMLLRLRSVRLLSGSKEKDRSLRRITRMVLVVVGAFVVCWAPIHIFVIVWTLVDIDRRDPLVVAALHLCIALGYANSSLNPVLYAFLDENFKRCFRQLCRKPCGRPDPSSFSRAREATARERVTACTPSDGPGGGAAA", "experiment": "NVS_GPCR_hOpiate_D1: NovaScreen (NVS) G Protein-Coupled Receptor Assay for human Opioid Receptor Delta 1 (Opiate D1) (AID 2283280)", "how_it_was_run": "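Radioligand displacement on membranes from CHO cells expressing the receptor, read by filter scintillation counting 1 h after dosing. Duplicate single-point screen at 25 uM, then concentration series for actives; loss of signal versus DMSO.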"}, "[9]": {"biological_target": "human Vasopressin 1A Receptor (V1A), AVPR1A (gene 552) (UniProt P37288)", "sequence (P37288 whole entry, looked up)": "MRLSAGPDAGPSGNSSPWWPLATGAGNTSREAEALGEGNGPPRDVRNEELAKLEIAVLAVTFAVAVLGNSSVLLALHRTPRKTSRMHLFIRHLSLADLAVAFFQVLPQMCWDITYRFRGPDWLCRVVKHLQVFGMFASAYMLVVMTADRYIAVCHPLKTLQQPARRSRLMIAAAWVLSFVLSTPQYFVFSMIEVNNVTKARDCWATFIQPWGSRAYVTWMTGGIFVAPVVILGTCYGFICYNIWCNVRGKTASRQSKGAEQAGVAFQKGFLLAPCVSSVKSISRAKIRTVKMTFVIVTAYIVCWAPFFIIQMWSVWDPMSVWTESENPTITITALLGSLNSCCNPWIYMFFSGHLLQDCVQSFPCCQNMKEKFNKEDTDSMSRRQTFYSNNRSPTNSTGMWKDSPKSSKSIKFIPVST", "experiment": "NVS_GPCR_hV1A: NovaScreen (NVS) G Protein-Coupled Receptor Assay for human Vasopressin 1A Receptor (V1A) (AID 2283284)", "how_it_was_run": "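Cell-free radioligand displacement on human platelet preparations, 1.5 h incubation, filter-based scintillation counting. Chemicals first tested in duplicate at 25 uM; actives then run in concentration-response up to 50 uM, loss of signal fitted against DMSO.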"}, "[10]": {"biological_target": "rat Adrenergic, Alpha 1, Non-selective Receptor (Adra1), Adra1a (gene 29412) (UniProt P43140)", "sequence (P43140 whole entry, looked up)": "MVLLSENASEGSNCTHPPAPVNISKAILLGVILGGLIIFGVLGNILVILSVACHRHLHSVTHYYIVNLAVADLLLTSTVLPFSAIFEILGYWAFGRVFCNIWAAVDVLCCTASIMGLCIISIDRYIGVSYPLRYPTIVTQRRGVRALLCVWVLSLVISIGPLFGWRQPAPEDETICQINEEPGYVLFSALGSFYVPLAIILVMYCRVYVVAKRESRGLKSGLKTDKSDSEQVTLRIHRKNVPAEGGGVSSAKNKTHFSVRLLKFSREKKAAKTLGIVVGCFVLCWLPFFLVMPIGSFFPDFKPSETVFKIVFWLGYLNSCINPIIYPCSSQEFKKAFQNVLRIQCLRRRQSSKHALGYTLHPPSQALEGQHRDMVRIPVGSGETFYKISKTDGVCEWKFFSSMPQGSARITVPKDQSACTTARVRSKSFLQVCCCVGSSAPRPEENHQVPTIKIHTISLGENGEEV", "experiment": "NVS_GPCR_rAdra1_NonSelective: NovaScreen (NVS) G Protein-Coupled Receptor Assay for rat Adrenergic, Alpha 1, Non-selective Receptor (Adra1) (AID 2283289)", "how_it_was_run": "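Rat forebrain membranes; radioligand displacement read by filter-based scintillation counting 1 h after dosing. Primary screen in duplicate at 25 uM; hits (e.g. ≥30% inhibition) rerun as concentration–response to 50 uM max. Fitted versus DMSO.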"}, "[11]": {"biological_target": "mouse Cholecystokinin, CCK1 Receptor (CCKA), Cckar (gene 12425) (UniProt O08786)", "sequence (O08786 whole entry, looked up)": "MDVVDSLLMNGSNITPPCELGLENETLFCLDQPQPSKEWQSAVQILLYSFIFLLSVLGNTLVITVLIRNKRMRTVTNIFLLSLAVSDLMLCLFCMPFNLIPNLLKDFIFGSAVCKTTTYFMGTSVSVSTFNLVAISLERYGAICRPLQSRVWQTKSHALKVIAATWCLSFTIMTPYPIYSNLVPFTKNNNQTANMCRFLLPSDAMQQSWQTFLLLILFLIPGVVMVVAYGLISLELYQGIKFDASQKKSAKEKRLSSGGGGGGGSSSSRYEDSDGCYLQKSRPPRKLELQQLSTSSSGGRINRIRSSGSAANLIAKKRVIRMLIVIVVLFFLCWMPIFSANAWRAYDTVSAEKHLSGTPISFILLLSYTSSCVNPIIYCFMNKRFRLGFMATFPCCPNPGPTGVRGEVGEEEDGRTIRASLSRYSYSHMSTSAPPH", "experiment": "NVS_GPCR_mCCKAPeripheral: NovaScreen (NVS) G Protein-Coupled Receptor Assay for mouse Cholecystokinin, CCK1 Receptor (CCKA) (AID 2283285)", "how_it_was_run": "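Radioligand competitive displacement on mouse pancreatic membranes, 2 h incubation; filter-based scintillation counting, loss of signal versus DMSO. Single-concentration screen at 25 uM in duplicate, actives retested in concentration-response up to 50 uM.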"}, "[12]": {"tested_on": "rat Adrenergic, Alpha 1B Receptor (Adra1B), gene 24173", "experiment": "NVS_GPCR_rAdra1B: NovaScreen (NVS) G Protein-Coupled Receptor Assay for rat Adrenergic, Alpha 1B Receptor (Adra1B) (AID 2283297)", "how_it_was_run": "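Rat liver membranes, radioligand displacement with filter-based scintillation detection, 1 h incubation. Primary screen in duplicate at 25 uM; actives retested in concentration series; activity relative to DMSO.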"}, "[13]": {"biological_target": "mouse Cholecystokinin, CCK2 Receptor (CCKB), Cckbr (gene 12426) (UniProt P56481)", "sequence (P56481 whole entry, looked up)": "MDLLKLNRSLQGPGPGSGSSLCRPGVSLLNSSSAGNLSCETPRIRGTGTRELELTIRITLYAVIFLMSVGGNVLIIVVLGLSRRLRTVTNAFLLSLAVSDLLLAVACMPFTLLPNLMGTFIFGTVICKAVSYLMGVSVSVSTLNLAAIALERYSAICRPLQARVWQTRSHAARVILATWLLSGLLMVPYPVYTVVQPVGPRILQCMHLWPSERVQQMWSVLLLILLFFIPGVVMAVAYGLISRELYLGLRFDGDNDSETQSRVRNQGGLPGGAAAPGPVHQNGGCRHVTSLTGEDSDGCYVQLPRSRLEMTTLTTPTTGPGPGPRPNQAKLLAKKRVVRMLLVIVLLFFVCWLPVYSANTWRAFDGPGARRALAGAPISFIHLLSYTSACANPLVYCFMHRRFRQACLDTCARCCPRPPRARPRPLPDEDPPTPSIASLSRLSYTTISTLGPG", "experiment": "NVS_GPCR_mCKKBCentral: NovaScreen (NVS) G Protein-Coupled Receptor Assay for mouse Cholecystokinin, CCK2 Receptor (CCKB) (AID 2283293)", "how_it_was_run": "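Radioligand displacement binding on mouse forebrain membranes, 2 h exposure, filter-based scintillation counting. Primary screen in duplicate at 25 uM; actives (e.g. ≥30% inhibition) retested in concentration-response up to 50 uM; loss of binding signal relative to DMSO.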"}, "[14]": {"biological_target": "rat Serotonin, 5-Hydroxytryptamine Receptor 1 (5HT1), Non-Selective Binding, Htr1a (gene 24473) (UniProt P19327)", "sequence (P19327 whole entry, looked up)": "as the sequence (P19327 whole entry, looked up) above", "experiment": "NVS_GPCR_r5HT1_NonSelective: NovaScreen (NVS) G Protein-Coupled Receptor Assay for rat Serotonin, 5-Hydroxytryptamine Receptor 1 (5HT1), Non-Selective Binding (AID 2283286)", "how_it_was_run": "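Rat cortical membranes, radioligand displacement, 1 h incubation, read by filter scintillation. Primary screen in duplicate at 25 uM. Hits (e.g. ≥30% inhibition) went to concentration-response up to 50 uM, fitted as loss of binding versus DMSO.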"}, "[15]": {"biological_target": "rat Corticotropin Releasing Factor Receptor (CRF), Crhr1 (gene 58959) (UniProt P35353)", "sequence (P35353 whole entry, looked up)": "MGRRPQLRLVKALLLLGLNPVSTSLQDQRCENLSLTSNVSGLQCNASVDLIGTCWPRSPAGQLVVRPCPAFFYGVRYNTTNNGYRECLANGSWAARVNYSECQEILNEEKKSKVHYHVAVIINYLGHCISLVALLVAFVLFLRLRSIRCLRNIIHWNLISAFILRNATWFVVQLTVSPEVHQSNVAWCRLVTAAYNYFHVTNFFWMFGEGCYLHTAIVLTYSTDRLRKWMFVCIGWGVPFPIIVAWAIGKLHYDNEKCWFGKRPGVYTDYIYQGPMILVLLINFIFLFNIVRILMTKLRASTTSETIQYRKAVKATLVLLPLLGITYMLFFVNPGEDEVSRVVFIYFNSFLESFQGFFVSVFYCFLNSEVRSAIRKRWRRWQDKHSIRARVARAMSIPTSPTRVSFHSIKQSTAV", "experiment": "NVS_GPCR_rCRF: NovaScreen (NVS) G Protein-Coupled Receptor Assay for rat Corticotropin Releasing Factor Receptor (CRF) (AID 2283300)", "how_it_was_run": "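Rat cortical membranes used as receptor source in a radioligand competitive displacement binding assay; scintillation read 2 h after dosing. Primary screen run in duplicate at 25 uM; loss of signal versus DMSO baseline indicates binding.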"}}, "note": "Several values for one entry are separate records, joined by “and”; a condition that tells them apart may be missing. Equal entries are not always repeated. Results filed as inconclusive are left out. The source holds several records for some structures; these can differ, active in one and inactive in another. Activity calls are given as the source filed them. Rule for the calls: active = hit-call score of the fitted dose curve at least 0.9, where 1 is the maximum; inconclusive = response in the unintended direction; inactive = score below 0.9."}
{"smiles": "O=C(O)c1nc(Cl)ccc1Cl", "values": [{"measurement": "outcome", "setting": "[1]", "result": "inactive"}]}
{"smiles": "CC(C)Oc1cc(-n2nc(C(C)(C)C)oc2=O)c(Cl)cc1Cl", "values": [{"measurement": "AC50", "setting": "[2]", "result": "9.82 µM (active)"}]}
{"smiles": "CS/C(C)=N/OC(=O)N(C)SN(C)C(=O)O/N=C(\\C)SC", "values": [{"measurement": "outcome", "setting": "[3]", "result": "inactive"}, {"measurement": "outcome", "setting": "[4]", "result": "inactive"}]}
{"smiles": "CON(C)C(=O)Nc1ccc(Cl)c(Cl)c1", "values": [{"measurement": "AC50", "setting": "[5]", "result": "25 µM (active)"}, {"measurement": "AC50", "setting": "[6]", "result": "12.4 µM (active)"}, {"measurement": "outcome", "setting": "[7]", "result": "inactive"}]}
{"smiles": "OC(c1ccc(Cl)cc1)(c1cncnc1)c1ccccc1Cl", "note": "(centres undefined)", "values": [{"measurement": "AC50", "setting": "[8]", "result": "12.5 µM (active)"}]}
{"smiles": "CCOc1cc(Oc2ccc(C(F)(F)F)cc2Cl)ccc1[N+](=O)[O-]", "values": [{"measurement": "outcome", "setting": "[9]", "result": "inactive"}]}
{"smiles": "CCCCOC(=O)c1ccccc1C(=O)OCCCC", "values": [{"measurement": "outcome", "setting": "[10]", "result": "inactive"}]}
{"smiles": "C=CCC1=C(C)[C@@H](OC(=O)[C@@H]2[C@@H](C=C(C)C)C2(C)C)CC1=O", "values": [{"measurement": "AC50", "setting": "[11]", "result": "19.9 µM (active)"}, {"measurement": "AC50", "setting": "[2]", "result": "25 µM (active)"}, {"measurement": "outcome", "setting": "[4]", "result": "inactive"}]}
{"smiles": "CCOP(=S)(OCC)SCn1c(=O)oc2cc(Cl)ccc21", "values": [{"measurement": "outcome", "setting": "[8]", "result": "inactive"}, {"measurement": "AC50", "setting": "[3]", "result": "19.2 µM (active)"}, {"measurement": "outcome", "setting": "[12]", "result": "inactive"}]}
{"smiles": "C#CCOS(=O)OC1CCCCC1Oc1ccc(C(C)(C)C)cc1", "note": "(centres undefined)", "values": [{"measurement": "outcome", "setting": "[13]", "result": "inactive"}]}
{"smiles": "CCNc1nc(Cl)nc(NCC)n1", "values": [{"measurement": "outcome", "setting": "[7]", "result": "inactive"}]}
{"smiles": "CCCCNC(=O)OCC#CI", "values": [{"measurement": "AC50", "setting": "[8]", "result": "13.3 µM (active)"}, {"measurement": "outcome", "setting": "[8]", "result": "inactive"}, {"measurement": "outcome", "setting": "[14]", "result": "inactive"}, {"measurement": "AC50", "setting": "[3]", "result": "9.57 µM (active) and 6.68 µM (active)"}, {"measurement": "AC50", "setting": "[6]", "result": "13.7 µM (active) and 25 µM (active)"}]}
{"smiles": "Oc1ccccc1-c1ccccc1", "values": [{"measurement": "outcome", "setting": "[6]", "result": "inactive"}]}
{"smiles": "CCCN(CCC)c1c([N+](=O)[O-])cc(S(N)(=O)=O)cc1[N+](=O)[O-]", "values": [{"measurement": "outcome", "setting": "[1]", "result": "inactive"}]}
{"smiles": "C=CCC1=C(C)C(OC(=O)C2C(C=C(C)C)C2(C)C)CC1=O", "note": "(centres undefined)", "values": [{"measurement": "AC50", "setting": "[11]", "result": "25 µM (active) [middle of 4 runs]"}, {"measurement": "outcome", "setting": "[5]", "result": "inactive"}, {"measurement": "outcome", "setting": "[3]", "result": "inactive"}]}
{"smiles": "N#Cc1nn(-c2c(Cl)cc(C(F)(F)F)cc2Cl)c(N)c1S(=O)C(F)(F)F", "note": "(centres undefined)", "values": [{"measurement": "outcome", "setting": "[15]", "result": "inactive"}]}
